{"source": "PubChem BioAssay AID1347416", "about": "(National Center for Advancing Translational Sciences (NCATS), 2020)", "note": "Hit rate of the full screen: of about 4,100 compounds, about 1,600 (39%) were called active. Roughly 25% stayed inconclusive and do not appear here. Some of the results follow. A number with no mark means an inactive call. The call rests on the fitted dose curve; in most records, active means well fitted inhibition curve with a large enough effect; inconclusive means small, poorly fitted or top-dose-only effect; inactive means no such curve, though single readings can be large or run the other way. On the % scale 0 is the no-effect control and ±100 the full control effect; potency means the concentration at half of the fitted maximal effect.", "data": [{"experiment": "qHTS Validation assay for Inhibitors of Plasmodium falciparum Dd2 growth in vitro; further: nearly all actives have a fitted effect of over 70% in size", "conditions": "P. falciparum Dd2 in RBCs, SYBR Green growth, 72 h; series mostly up to 28.7 µM; activity change, negative = inhibition: at the top concentration", "source_text": "Malaria, a parasitic disease spread to humans through the bite of a Plasmodium infected Anopheles mosquito, continues to be a global health burden affecting millions of people, with an estimated 228 million cases and 405,000 deaths in 2018. Concerns about safety and limitations of current antimalarial treatments strongly emphasize the need to develop new therapeutic options. The scarce number of chemotypes and validated drug targets with efficacy against the liver stage, have hindered development of new antimalarials. To address this, a chemoprophylactic drug discovery effort was conducted through a combined phenotypic high-throughput asexual blood stage and liver stage screen, providing a robust foundation to identify liver-stage active lead chemotypes. Compounds were initially screened against Plasmodium falciparum Dd2 strain parasites using a in vitro SYBRGreen-1 based 72 hr proliferation assay to identify novel chemotypes to advance to liver stage assays. NIH/NCATS Early Translation Branch Assay Submitter (PI): Anton Simeonov Ph.D.\n[…] Assay Protocol: PROTOCOL TABLE (as described by Inglese et al., 2007) SEQUENCE No. (e.g., 1, 2, 3, etc.); PARAMETER (e.g., Cells, Incubation, Reagent, etc.); VALUE; DESCRIPTION SEQUENCE, Parameter, Description 1; Reagent; 3 uL complete malaria growth medium, 1536 TC treated Black clear bottom plate 2; Controls; 23 nL positive control artesunate (300 nM final) to column 1; Neutral control DMSO to columns 2-4 3; Compound; 23 nL of compounds in dose response concentration (29 uM to 0.5 nM final) 4; Reagent; 5 uL malaria infected red blood cells (2.5% hematocrit final, 0.3% parasitemia 5; Time; 72 hours at 37C (5% O2, 5% CO2, 90% N2; 95% Rh) 6; Reagent; 2 uL lysis buffer/SYBRGreen-1, 25 sec shake immediately following dispense 7; Time; ~16 hours at 37C (5% O2, 5% CO2, 90% N2; 95% Rh) 8; Detector; EnVision (PerkinElmer) bottom read at 485/14nm excitation and 535/25 nm emission NOTES (numbers refer to sequence above): 1; Complete Malaria Growth Media: 1X RPMI-1640 w/L-glutamine, 5.5g/L Albumax II, 367 uM Hypoxanthine, 25 mM HEPES, 0.25% Sodium Bicarbonate, 35 uM Gentamicin sulfate 2; Controls were added using the Kalypsis Pintool (Wako USA) equipped with 1536 pinhead 3; Compounds were added in a 7-point, titration with a high final concentration of 29 uM by Pintool from seven inter-plate titrations of library plates and two DMSO control plates at the beginning and end (see Yasgar et al., 2008). 4; Red blood cells infected with Plasmodium falciparum Dd2 parasites were used. 6; Lysis buffer: 20 mM Tris-HCl, 10 mM EDTA, 0.16% Saponin, 1.6% Triton-X, 10X SYBR Green. REFERENCE: Inglese J, Shamu CE, Guy RK. 2007. Reporting data from high-throughput screening of small-molecule libraries. Nat Chem Biol. doi:10.1038/nchembio0807-438 Yasgar A, Shinn P, Jadhav A, Auld D, Michael S, Zheng W, Austin CP, Inglese J, Simeonov A. 2008. Compound Management for Quantitative High-Throughput Screening. J Lab Autom 13:79-89. doi:10.1016/j.jala.2007.12.004", "values": [{"compound": "CC(C)(C)CN1CCC2(COc3ccncc3S(=O)(=O)N2)C1", "note": "(centres undefined)", "activity change, negative = inhibition": "55.1%"}, {"compound": "COc1cccc([C@@H]2CCN(Cc3[nH]c4ccccc4c3C)C[C@H]2O)c1", "Potency": "1.5 µM (active)"}, {"compound": "CCC(CC)c1cc([C@H]2CN3CC[C@H]2C[C@@H]3CNC(=O)c2ccc(C)cc2)nc(-c2ccncc2)n1", "Potency": "10.6 µM (active)"}, {"compound": "CCOc1cccc(CNCCc2c(C)[nH]c3ccc(OC(F)(F)F)cc23)c1O", "Potency": "2.37 µM (active)"}, {"compound": "COc1cc2c(cc1OC1CCCC1)NC(=O)C21CCN(c2cnccn2)CC1", "Potency": "7.69 µM (active)"}, {"compound": "CNC(=O)Oc1cccc(-c2cn3cc(OC(=O)NC)ccc3n2)c1", "activity change, negative = inhibition": "-2.9%"}, {"compound": "CCN1CCN(Cc2cc(Br)cc(Br)c2O)CC1", "Potency": "7.5 µM (active)"}, {"compound": "COc1cc2c(cc1OCC1CC1)NC(=O)C21CCN(C(=O)c2cccnc2)CC1", "activity change, negative = inhibition": "44.2% [at 43.1 µM]"}, {"compound": "COc1cc2c(cc1OCc1ccccc1)N(C(=O)c1cc3ccccc3n1C)CC21CCN(C)CC1", "Potency": "2.11 µM (active)"}, {"compound": "Oc1ccc(Br)cc1CN1CCN(c2ccccc2)CC1", "Potency": "2.11 µM (active)"}, {"compound": "O=C(NC1CN2CCC1CC2)c1ccc(-c2ccc([N+](=O)[O-])cc2)o1", "note": "(centres undefined)", "activity change, negative = inhibition": "13.2%"}, {"compound": "Cc1nc(-c2ccco2)cc([C@H]2CN3CC[C@H]2C[C@@H]3CNCc2ccccc2)n1", "Potency": "4.33 µM (active)"}, {"compound": "C#C[C@H]1CN2CC[C@H]1C[C@@H]2CNCc1cccc(Cl)c1", "Potency": "4.85 µM (active)"}, {"compound": "Cc1ccccc1CN1C(=O)CN=C(c2ccccc2)c2cc(Cl)ccc21", "Potency": "16.8 µM (active)"}, {"compound": "CCC(CC)c1cc([C@H]2CN3CC[C@H]2C[C@@H]3CNS(=O)(=O)c2cccs2)nc(-c2ccncc2)n1", "Potency": "2.37 µM (active)"}, {"compound": "C[n+]1c(-c2ccccc2)cc(-c2ccc(Cl)cc2)cc1-c1ccccc1", "Potency": "6.68 µM (active)"}, {"compound": "Cn1nc(C2CCCCC2)cc1[C@H]1CN2CC[C@H]1C[C@@H]2CNC(=O)c1cccs1", "Potency": "13.7 µM (active)"}, {"compound": "O=C1NC2(CCCN(Cc3ccccn3)C2)COc2ccccc21", "note": "(centres undefined)", "Potency": "4.85 µM (active)"}, {"compound": "COc1ccc(-c2cc([C@H]3CN4CC[C@H]3C[C@@H]4CNS(=O)(=O)c3ccc(Cl)cc3)n(C)n2)cc1OC", "Potency": "2.99 µM (active)"}, {"compound": "COc1cc2c(cc1Oc1ccccc1)NC(=O)C21CCN(C(=O)c2ccccc2)CC1", "activity change, negative = inhibition": "9.16% [at 43.1 µM]"}, {"compound": "CC(C)c1ccc(O)c(CN2CCN(c3ccccc3)CC2)c1", "Potency": "1.33 µM (active)"}, {"compound": "COc1ccccc1N1CCN(Cc2cc(C)c(C)cc2O)CC1", "Potency": "0.376 µM (active)"}, {"compound": "COc1cc2c(cc1OCc1ccccc1)N([S+](=O)([O-])c1cccnc1)CC21CCN(C)CC1", "Potency": "10.6 µM (active)"}, {"compound": "COC(=O)C1=C(c2ccc(-c3ccccc3)c(F)c2)C[C@@H]2CC[C@H]1N2C(=O)NCc1cccc2ccccc12", "Potency": "10.6 µM (active)"}, {"compound": "COc1ccc(-c2cn(C[C@H]3C[C@@H]4CCN3C[C@@H]4C(=O)NCc3ccccc3)nn2)cc1", "activity change, negative = inhibition": "-16.3% [at 43.1 µM]"}, {"compound": "CCC(CC)c1cc([C@H]2CN3CC[C@H]2C[C@@H]3CNS(=O)(=O)c2ccccc2C#N)nc(-c2ccncc2)n1", "Potency": "1.5 µM (active)"}, {"compound": "Cc1ccc(CN2C3CCCC2CC(NC(=O)Nc2cccc(F)c2)C3)cc1", "note": "(centres undefined)", "Potency": "10.6 µM (active)"}, {"compound": "CCC1(OC(=O)CN)C(=O)OCc2c1cc1n(c2=O)Cc2cc3ccccc3nc2-1", "note": "(centres undefined)", "Potency": "6.68 µM (active)"}, {"compound": "Cn1nccc1CN1CCC2(CC1)C(=O)Nc1ccccc12", "activity change, negative = inhibition": "-13.6% [at 43.1 µM]"}, {"compound": "CCOc1ccc(CN(CCc2ccc3c(c2)OCO3)Cc2cc(OC)ccc2O)cc1", "Potency": "0.668 µM (active)"}, {"compound": "COc1ccc(NC(=O)OC[C@H]2C[C@@H]3CCN2C[C@@H]3c2cc(C3CCCC3)nc(-c3ccncc3)n2)cc1", "Potency": "4.22 µM (active)"}, {"compound": "C#C[C@H]1CN2CC[C@H]1C[C@@H]2CNCc1ccc(F)c(F)c1", "Potency": "13.7 µM (active)"}, {"compound": "CCC(CC)c1cc([C@H]2CN3CC[C@H]2C[C@@H]3CNC(=O)c2ccccc2)nc(-c2ccncc2)n1", "Potency": "10.6 µM (active)"}, {"compound": "Cc1ccc(S(=O)(=O)NC[C@H]2C[C@@H]3CCN2C[C@@H]3CN2CCc3ccccc32)cc1", "Potency": "13.7 µM (active)"}, {"compound": "Oc1c(Cl)cc(Cl)cc1CN1CCN(Cc2ccccc2)CC1", "Potency": "0.668 µM (active)"}, {"compound": "Cc1nc(-c2ccccc2)cc([C@H]2CN3CC[C@H]2C[C@@H]3CN(Cc2ccco2)Cc2ccco2)n1", "Potency": "2.99 µM (active)"}, {"compound": "CCOc1ccc(CN2C(=O)c3ccccc3Sc3ccc(C(=O)N4CCC5(CC4)OCCO5)cc32)cc1", "Potency": "4.22 µM (active)"}, {"compound": "CCCCCSc1cc(O)c(C(CNC)C(C)C)cc1OC", "note": "(centres undefined)", "Potency": "0.168 µM (active)"}, {"compound": "CCC(CC)c1cc([C@H]2CN3CC[C@H]2C[C@@H]3CNC(=O)NCc2ccccc2)nc(-c2ccncc2)n1", "Potency": "4.22 µM (active)"}, {"compound": "CCC(CC)c1cc([C@H]2CN3CC[C@H]2C[C@@H]3CNC(C)=O)nc(-c2ccncc2)n1", "Potency": "15.3 µM (active)"}, {"compound": "Cc1nc2c(=O)n(C)c(=O)nc-2n(C)n1", "Potency": "0.422 µM (active)"}, {"compound": "CC(C(=O)c1c[nH]c2ccccc12)N1CCN(C(=O)c2ccco2)CC1", "note": "(centres undefined)", "Potency": "5.96 µM (active)"}, {"compound": "O=C(c1cc(C(=O)NCc2ccccc2)c(=O)n(Cc2ccccc2)c1)c1cc(Br)ccc1O", "Potency": "4.73 µM (active)"}, {"compound": "CN(C)CC1CSCCC1(O)c1ccccc1Cl", "note": "(centres undefined)", "Potency": "5.96 µM (active)"}, {"compound": "CC(C)CCNC(=O)c1cc(C(=O)c2cc(F)ccc2O)cn(CCC(C)C)c1=O", "Potency": "2.11 µM (active)"}, {"compound": "CCC(CC)c1cc([C@H]2CN3CC[C@H]2C[C@@H]3COC(=O)Nc2ccc(C(C)(C)C)cc2)nc(-c2ccncc2)n1", "Potency": "2.11 µM (active)"}, {"compound": "CCC(CC)c1cc([C@H]2CN3CC[C@H]2C[C@@H]3CNC(=O)Cc2cccs2)nc(-c2ccncc2)n1", "Potency": "2.99 µM (active)"}, {"compound": "CN1CCN(C[C@H]2CN3CC[C@H]2C[C@@H]3CNS(=O)(=O)c2ccccc2)CC1", "activity change, negative = inhibition": "0% [at 43.1 µM]"}, {"compound": "CC(NCc1ccc(Cl)cc1Cl)C(O)c1ccccc1", "note": "(centres undefined)", "Potency": "4.73 µM (active)"}]}]}
